# Experimental data: PMC7862700, “An all-to-all approach to the identification of sequence-specific readers for epigenetic DNA modifications on cytosine”
# Columns and labels:
# Assay in all cases: DAPPL (digital affinity profiling via proximity ligation, sequencing); 10 mM Tris-HCl pH 7.5, 50 mM NaCl, 1 mM DTT, 4% glycerol, room temperature, 30 min; GST-TFs on glutathione beads, 16-mer random dsDNA library, 0.1% formaldehyde crosslink after washing; high values mean tight binding
# FLI1 = biological target: T1, FLI1 (Homo sapiens, UniProt Q01543 1-452); details: protein: recombinant; tags: N-terminal GST; dsDNA, one strand shown
# T1 sequence: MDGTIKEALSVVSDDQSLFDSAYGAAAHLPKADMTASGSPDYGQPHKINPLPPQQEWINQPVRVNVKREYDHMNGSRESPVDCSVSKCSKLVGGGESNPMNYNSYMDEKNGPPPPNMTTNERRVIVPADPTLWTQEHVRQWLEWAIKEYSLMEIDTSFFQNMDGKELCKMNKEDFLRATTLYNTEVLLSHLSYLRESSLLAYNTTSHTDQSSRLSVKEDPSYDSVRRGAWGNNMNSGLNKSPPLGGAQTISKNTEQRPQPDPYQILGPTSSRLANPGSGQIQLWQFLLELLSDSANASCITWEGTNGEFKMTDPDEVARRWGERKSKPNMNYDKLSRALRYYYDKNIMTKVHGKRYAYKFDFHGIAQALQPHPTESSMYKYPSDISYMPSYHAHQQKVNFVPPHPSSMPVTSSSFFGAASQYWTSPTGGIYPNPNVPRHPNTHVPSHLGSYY
# Summary of the method: (§1)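 The binding signal reported is, for every hexamer, its read frequency for a factor over its read frequency for the tag-only sample. Reads came from pools of yeast-expressed, GST-fused human transcription factors on glutathione beads, barcoded with DNA and mixed with that sample, which were incubated with 200 nmole of a random double-stranded 16-mer DNA library in Tris/NaCl/DTT/glycerol buffer at room temperature for 30 min. After washing, the pools were crosslinked with 0.1% formaldehyde, proximity-ligated with BsaI/T4 ligase for 1 h at 37 °C, PCR-amplified and sequenced on an Illumina NextSeq500.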
# ELK1 = biological target: T2, ELK1 (Homo sapiens, UniProt P19419 1-428); details: protein: recombinant; tags: N-terminal GST; dsDNA, one strand shown
# T2 sequence: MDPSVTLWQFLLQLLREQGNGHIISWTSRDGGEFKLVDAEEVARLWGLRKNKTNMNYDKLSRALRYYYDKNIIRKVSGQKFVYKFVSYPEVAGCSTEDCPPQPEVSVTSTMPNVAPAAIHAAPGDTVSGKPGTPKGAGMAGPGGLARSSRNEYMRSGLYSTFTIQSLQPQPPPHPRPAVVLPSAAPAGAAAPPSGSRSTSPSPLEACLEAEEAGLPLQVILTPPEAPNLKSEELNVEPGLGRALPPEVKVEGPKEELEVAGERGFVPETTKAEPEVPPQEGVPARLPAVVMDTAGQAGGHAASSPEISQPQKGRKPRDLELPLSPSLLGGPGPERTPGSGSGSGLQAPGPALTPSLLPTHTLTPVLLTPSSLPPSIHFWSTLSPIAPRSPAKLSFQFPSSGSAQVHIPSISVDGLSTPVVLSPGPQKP
# Summary of the method: as §1
# GABPA = biological target: T3, GABPA (Homo sapiens, UniProt Q06546 1-454); details: protein: recombinant; tags: N-terminal GST; dsDNA, one strand shown
# T3 sequence: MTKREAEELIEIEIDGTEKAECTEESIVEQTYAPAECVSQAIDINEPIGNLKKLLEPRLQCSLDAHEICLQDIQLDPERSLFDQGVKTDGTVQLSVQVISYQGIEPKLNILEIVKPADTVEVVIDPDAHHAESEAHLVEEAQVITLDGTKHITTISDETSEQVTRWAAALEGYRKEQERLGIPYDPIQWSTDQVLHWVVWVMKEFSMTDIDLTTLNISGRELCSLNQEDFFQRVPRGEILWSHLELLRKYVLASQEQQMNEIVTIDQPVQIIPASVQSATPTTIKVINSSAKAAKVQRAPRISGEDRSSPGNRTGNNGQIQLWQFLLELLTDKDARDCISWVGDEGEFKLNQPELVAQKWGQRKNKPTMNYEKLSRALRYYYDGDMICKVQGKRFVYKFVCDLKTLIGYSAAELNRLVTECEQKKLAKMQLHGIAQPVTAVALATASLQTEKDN
# Summary of the method: as §1
# ERG = biological target: T4, ERG (Homo sapiens, UniProt P11308 1-479); details: protein: recombinant; tags: N-terminal GST; dsDNA, one strand shown
# T4 sequence: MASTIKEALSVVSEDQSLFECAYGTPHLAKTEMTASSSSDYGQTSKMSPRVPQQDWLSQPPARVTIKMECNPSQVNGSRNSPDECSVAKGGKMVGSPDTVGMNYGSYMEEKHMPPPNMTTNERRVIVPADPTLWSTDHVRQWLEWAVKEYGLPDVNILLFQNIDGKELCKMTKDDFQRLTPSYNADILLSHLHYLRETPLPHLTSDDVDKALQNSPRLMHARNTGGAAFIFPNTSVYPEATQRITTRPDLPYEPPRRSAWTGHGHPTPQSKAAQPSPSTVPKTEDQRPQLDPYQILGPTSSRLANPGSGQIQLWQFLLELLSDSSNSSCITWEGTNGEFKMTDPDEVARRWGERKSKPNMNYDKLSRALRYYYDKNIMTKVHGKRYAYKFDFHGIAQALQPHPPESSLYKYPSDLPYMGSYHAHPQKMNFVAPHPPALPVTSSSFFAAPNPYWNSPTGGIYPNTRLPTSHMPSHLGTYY
# Summary of the method: as §1
# ELF1 = ELF1 (Homo sapiens, UniProt P32519 1-619); details: protein: recombinant; tags: N-terminal GST; dsDNA, one strand shown
# ELF1, sequence (P32519 whole entry): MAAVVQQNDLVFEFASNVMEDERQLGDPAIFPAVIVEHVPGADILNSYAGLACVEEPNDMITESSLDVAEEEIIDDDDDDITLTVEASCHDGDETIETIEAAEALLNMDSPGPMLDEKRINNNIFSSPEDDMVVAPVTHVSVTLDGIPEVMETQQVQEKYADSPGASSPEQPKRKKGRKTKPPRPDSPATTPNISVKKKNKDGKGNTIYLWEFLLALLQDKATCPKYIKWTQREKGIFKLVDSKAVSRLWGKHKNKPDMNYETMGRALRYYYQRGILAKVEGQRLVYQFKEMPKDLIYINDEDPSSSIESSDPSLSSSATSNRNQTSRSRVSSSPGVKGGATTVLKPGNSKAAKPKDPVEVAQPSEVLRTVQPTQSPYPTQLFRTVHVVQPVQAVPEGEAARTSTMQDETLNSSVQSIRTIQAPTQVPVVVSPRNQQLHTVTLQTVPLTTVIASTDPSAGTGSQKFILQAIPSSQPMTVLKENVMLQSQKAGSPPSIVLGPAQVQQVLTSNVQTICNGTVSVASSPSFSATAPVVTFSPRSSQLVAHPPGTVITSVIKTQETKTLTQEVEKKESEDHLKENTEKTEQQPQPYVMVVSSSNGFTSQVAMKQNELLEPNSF
# Summary of the method: as §1
# EHF = biological target: T5, EHF (Homo sapiens, UniProt Q9NZC4 1-300); details: protein: recombinant; tags: N-terminal GST; dsDNA, one strand shown
# T5 sequence: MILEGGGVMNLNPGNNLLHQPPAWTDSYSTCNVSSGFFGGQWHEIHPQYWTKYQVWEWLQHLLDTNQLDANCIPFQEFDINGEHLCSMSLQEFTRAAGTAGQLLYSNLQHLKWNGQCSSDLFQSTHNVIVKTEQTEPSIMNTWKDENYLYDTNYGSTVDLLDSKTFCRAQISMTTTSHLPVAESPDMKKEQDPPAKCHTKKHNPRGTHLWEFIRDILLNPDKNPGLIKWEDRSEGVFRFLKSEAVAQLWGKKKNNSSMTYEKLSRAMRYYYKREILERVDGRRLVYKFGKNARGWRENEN
# Summary of the method: as §1
# SPI1 = SPI1 (Homo sapiens, UniProt P17947 1-270); details: protein: recombinant; tags: N-terminal GST; dsDNA, one strand shown
# Summary of the method: as §1
# SPIB = SPIB (Homo sapiens, UniProt Q01892 1-262); details: protein: recombinant; tags: N-terminal GST; dsDNA, one strand shown
# SPIB, sequence (Q01892 whole entry): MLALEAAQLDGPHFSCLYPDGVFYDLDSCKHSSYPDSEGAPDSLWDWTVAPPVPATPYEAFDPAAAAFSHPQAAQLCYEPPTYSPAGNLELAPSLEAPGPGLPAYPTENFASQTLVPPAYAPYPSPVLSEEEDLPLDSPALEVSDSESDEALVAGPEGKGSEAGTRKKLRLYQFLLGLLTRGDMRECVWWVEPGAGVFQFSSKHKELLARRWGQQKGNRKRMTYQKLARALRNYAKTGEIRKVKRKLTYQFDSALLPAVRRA
# Summary of the method: as §1
# ELK3 = biological target: T6, ELK3 (Homo sapiens, UniProt P41970 1-407); details: protein: recombinant; tags: N-terminal GST; dsDNA, one strand shown
# T6 sequence: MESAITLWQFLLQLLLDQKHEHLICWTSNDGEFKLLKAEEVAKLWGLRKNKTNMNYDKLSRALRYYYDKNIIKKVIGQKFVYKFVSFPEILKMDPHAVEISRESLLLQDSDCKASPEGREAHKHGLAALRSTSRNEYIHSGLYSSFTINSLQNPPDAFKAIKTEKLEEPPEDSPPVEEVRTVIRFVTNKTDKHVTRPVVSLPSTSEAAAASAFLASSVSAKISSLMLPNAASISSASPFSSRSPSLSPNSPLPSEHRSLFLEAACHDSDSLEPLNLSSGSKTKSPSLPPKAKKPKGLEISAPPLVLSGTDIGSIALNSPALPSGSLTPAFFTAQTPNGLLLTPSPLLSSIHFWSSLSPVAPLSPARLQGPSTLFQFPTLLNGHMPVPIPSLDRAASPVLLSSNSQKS
# Summary of the method: as §1
# FEV = biological target: T7, FEV (Homo sapiens, UniProt Q99581 1-238); details: protein: recombinant; tags: N-terminal GST; dsDNA, one strand shown
# T7 sequence: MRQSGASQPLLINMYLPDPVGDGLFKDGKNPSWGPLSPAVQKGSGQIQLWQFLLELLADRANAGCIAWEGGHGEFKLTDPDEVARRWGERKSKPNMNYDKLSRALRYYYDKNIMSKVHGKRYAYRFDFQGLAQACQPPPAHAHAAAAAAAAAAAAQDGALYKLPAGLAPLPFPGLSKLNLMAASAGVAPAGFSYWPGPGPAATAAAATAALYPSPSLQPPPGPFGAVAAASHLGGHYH
# Summary of the method: as §1
# ETV5 = ETV5 (Homo sapiens, UniProt P41161 1-510); details: protein: recombinant; tags: N-terminal GST; dsDNA, one strand shown
# ETV5, sequence (P41161 whole entry): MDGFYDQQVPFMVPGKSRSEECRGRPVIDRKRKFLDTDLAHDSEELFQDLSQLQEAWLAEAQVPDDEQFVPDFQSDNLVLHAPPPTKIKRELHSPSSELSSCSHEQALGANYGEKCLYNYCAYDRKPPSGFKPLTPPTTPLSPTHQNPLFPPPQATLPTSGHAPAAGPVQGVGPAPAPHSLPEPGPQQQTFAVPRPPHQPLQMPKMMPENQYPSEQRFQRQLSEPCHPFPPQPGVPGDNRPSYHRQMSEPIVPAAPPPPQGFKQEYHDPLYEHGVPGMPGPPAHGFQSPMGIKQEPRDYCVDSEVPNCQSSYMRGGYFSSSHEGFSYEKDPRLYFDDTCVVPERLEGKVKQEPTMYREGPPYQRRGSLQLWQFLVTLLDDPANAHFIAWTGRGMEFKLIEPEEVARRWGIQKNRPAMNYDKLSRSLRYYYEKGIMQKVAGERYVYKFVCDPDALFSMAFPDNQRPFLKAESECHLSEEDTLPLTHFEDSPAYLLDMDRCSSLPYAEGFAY
# Summary of the method: as §1
# HSF1 = HSF1 (Homo sapiens, UniProt Q00613 1-529); details: protein: recombinant; tags: N-terminal GST; chain copies: 3; dsDNA, one strand shown
# HSF1, sequence (Q00613 whole entry): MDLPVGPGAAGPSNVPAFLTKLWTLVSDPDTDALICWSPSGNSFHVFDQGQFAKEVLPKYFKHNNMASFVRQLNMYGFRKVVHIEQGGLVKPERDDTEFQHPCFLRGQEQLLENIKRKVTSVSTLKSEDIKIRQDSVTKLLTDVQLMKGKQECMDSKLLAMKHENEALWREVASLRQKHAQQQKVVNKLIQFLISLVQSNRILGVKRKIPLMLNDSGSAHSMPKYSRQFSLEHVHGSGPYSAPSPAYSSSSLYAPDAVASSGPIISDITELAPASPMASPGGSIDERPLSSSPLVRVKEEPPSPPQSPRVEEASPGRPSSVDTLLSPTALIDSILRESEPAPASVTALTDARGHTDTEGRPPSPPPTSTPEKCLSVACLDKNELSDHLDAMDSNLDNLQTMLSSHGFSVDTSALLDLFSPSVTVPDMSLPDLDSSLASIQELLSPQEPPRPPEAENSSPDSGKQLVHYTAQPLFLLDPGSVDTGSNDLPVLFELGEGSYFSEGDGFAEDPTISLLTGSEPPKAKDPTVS
# Summary of the method: as §1
# SPIC = biological target: T8, SPIC (Homo sapiens, UniProt Q8N5J4 1-248); details: protein: recombinant; tags: N-terminal GST; dsDNA, one strand shown
# T8 sequence: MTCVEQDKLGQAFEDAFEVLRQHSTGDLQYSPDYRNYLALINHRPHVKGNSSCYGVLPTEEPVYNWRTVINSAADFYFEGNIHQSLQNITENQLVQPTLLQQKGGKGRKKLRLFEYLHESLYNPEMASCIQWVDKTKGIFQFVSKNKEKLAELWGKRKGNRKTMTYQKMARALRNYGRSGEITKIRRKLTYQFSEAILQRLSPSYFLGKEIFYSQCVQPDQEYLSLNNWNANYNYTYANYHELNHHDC
# Summary of the method: as §1
# ELF4 = ELF4 (Homo sapiens, UniProt Q99607 1-663); details: protein: recombinant; tags: N-terminal GST; dsDNA, one strand shown
# ELF4, sequence (Q99607 whole entry): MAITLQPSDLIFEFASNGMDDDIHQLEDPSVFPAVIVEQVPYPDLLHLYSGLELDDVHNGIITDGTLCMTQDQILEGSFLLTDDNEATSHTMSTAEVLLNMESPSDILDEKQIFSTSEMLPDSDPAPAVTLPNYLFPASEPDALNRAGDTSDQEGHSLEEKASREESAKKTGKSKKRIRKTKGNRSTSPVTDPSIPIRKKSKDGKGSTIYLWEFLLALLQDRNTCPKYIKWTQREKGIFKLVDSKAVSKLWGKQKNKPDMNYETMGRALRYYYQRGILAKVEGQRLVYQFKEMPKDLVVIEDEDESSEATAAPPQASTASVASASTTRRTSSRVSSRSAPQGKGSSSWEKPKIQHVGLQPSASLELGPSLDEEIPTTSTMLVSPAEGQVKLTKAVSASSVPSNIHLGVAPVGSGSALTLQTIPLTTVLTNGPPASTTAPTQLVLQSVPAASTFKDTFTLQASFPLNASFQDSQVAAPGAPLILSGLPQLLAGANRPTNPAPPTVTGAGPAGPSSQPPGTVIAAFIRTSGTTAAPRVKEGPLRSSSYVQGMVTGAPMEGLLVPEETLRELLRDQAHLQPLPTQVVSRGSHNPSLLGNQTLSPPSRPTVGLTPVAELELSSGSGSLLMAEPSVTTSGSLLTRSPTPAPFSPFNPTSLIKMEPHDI
# Summary of the method: as §1
# ELK4 = biological target: T9, ELK4 (Homo sapiens, UniProt P28324-2 1-405); details: protein: recombinant; tags: N-terminal GST; dsDNA, one strand shown
# T9 sequence: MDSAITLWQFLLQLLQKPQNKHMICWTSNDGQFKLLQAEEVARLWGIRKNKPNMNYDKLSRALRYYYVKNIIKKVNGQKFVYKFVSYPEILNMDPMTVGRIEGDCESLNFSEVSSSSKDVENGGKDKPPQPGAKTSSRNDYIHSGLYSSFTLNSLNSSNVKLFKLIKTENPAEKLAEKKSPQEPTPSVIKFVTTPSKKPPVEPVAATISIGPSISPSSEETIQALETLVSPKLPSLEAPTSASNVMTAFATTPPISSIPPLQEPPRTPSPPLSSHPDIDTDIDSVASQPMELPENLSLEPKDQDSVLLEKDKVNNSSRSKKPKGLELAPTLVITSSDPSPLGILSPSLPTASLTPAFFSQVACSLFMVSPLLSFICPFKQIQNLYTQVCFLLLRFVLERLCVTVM
# Summary of the method: as §1
# ETV2 = biological target: T10, ETV2 (Homo sapiens, UniProt O00321 1-342); details: protein: recombinant; tags: N-terminal GST; dsDNA, one strand shown
# T10 sequence: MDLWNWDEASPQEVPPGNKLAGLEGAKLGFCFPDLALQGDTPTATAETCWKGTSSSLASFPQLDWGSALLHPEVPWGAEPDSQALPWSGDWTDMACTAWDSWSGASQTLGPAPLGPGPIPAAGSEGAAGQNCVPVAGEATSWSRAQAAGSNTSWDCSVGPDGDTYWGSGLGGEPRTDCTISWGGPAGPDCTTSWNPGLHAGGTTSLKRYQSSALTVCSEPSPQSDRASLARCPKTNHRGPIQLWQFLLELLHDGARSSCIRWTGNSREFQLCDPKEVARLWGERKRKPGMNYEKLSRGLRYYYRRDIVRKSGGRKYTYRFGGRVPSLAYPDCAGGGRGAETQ
# Summary of the method: as §1
# ELF3 = biological target: T11, ELF3 (Homo sapiens, UniProt P78545 1-371); details: protein: recombinant; tags: N-terminal GST; dsDNA, one strand shown
# T11 sequence: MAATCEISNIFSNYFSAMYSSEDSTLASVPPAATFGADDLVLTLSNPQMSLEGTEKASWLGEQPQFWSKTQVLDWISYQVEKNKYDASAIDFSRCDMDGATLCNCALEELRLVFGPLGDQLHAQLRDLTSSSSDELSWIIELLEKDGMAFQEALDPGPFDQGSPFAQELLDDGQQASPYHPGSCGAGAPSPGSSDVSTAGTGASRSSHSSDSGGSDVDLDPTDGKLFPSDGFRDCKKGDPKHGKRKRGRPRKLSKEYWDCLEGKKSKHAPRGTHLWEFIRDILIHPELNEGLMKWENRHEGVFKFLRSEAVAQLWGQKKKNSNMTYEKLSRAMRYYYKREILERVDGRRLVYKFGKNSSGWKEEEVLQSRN
# Summary of the method: as §1
# ETV1 = ETV1 (Homo sapiens, UniProt P50549 1-477); details: protein: recombinant; tags: N-terminal GST; dsDNA, one strand shown
# ETV1, sequence (P50549 whole entry): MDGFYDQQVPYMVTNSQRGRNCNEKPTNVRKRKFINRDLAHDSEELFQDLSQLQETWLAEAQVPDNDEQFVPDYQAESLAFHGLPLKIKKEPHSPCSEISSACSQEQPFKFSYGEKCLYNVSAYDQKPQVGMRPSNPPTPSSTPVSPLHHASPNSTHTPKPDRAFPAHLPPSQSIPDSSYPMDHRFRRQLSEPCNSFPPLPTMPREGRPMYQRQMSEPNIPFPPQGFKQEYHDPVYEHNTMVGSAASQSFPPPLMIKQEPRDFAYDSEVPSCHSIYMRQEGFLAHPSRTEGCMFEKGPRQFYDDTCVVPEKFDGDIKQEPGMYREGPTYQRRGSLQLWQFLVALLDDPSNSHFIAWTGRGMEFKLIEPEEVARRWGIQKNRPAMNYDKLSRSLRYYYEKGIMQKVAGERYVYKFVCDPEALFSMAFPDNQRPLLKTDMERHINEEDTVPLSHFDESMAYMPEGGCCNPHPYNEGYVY
# Summary of the method: as §1
sequence,measurement,setting,value
CGTACA,binding signal,FLI1,"1.18 fold enrichment (6-mer frequency, TF over GST control)"
same,binding signal,ELK1,"1.19 fold enrichment (6-mer frequency, TF over GST control)"
same,binding signal,GABPA,"1.17 fold enrichment (6-mer frequency, TF over GST control)"
same,binding signal,ERG,"1.17 fold enrichment (6-mer frequency, TF over GST control)"
same,binding signal,ELF1,"1.26 fold enrichment (6-mer frequency, TF over GST control)"
same,binding signal,EHF,"1.16 fold enrichment (6-mer frequency, TF over GST control)"
same,binding signal,SPI1,"1.12 fold enrichment (6-mer frequency, TF over GST control)"
same,binding signal,SPIB,"1.1 fold enrichment (6-mer frequency, TF over GST control)"
same,binding signal,ELK3,"1.16 fold enrichment (6-mer frequency, TF over GST control)"
same,binding signal,FEV,"1.2 fold enrichment (6-mer frequency, TF over GST control)"
same,binding signal,ETV5,"1.22 fold enrichment (6-mer frequency, TF over GST control)"
same,binding signal,HSF1,"1.02 fold enrichment (6-mer frequency, TF over GST control)"
same,binding signal,SPIC,"1.31 fold enrichment (6-mer frequency, TF over GST control)"
same,binding signal,ELF4,"1.2 fold enrichment (6-mer frequency, TF over GST control)"
same,binding signal,ELK4,"1.24 fold enrichment (6-mer frequency, TF over GST control)"
same,binding signal,ETV2,"1.36 fold enrichment (6-mer frequency, TF over GST control)"
same,binding signal,ELF3,"1.27 fold enrichment (6-mer frequency, TF over GST control)"
same,binding signal,ETV1,"1.13 fold enrichment (6-mer frequency, TF over GST control)"
